From PubChem BioAssay
Rows were chosen to be rich in hits. Some 12% of all compounds tested hit in one or more screens of this group.
HP1b binding inh = HTS for Inhibitors of HP1-beta Chromodomain Interactions with Methylated Histone Tails. Potency, µM (titrated, usually from 114 µM), for inactives: at the top dose activity change, negative = inhibition, actives largely listed as inhibitors. AlphaScreen HP1-beta / biotin-H3K9me3 peptide binding. Chromobox protein homolog 1 (Homo sapiens), P83916. AID 540317, 2011. 390,000 tested, 0.56% active; also: nearly all actives have a fitted effect of over 70% in size
Target sequence (P83916 whole entry, looked up): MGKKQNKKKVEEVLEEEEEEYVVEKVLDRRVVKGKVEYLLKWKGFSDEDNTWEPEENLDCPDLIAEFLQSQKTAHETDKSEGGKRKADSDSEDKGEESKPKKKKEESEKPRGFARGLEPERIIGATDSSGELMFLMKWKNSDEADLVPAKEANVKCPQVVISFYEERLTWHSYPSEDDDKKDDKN
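HP1-beta protein (50 nM final) preincubated 30 min at room temperature with biotinylated H3(1-18)K9me3 peptide (50 nM) in PBS pH 7.4, 0.01% Tween-20, then compound added for 30 min. AlphaScreen streptavidin donor/nickel chelate acceptor beads (10 ug/mL final), 30 min dark, luminescence read.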
G9a block = qHTS Assay for Inhibitors of Histone Lysine Methyltransferase G9a. Histone-lysine N-methyltransferase EHMT2 (Homo sapiens), Q96KQ7. 350,000 tested, 8.8% active. Potency, µM (titrated, usually from 102 µM), without a hit: at the highest dose activity, negative = inhibition, usual class: inhibitors. G9a H3K9 monomethylation, AlphaScreen, 2 h. AID 504332, 2011; also: % is scaled to controls: 0 for no effect and ±100 for the full control effect; nearly all actives have a fitted effect of over 75% in size
Target sequence (Q96KQ7 913-1193 limits assumed): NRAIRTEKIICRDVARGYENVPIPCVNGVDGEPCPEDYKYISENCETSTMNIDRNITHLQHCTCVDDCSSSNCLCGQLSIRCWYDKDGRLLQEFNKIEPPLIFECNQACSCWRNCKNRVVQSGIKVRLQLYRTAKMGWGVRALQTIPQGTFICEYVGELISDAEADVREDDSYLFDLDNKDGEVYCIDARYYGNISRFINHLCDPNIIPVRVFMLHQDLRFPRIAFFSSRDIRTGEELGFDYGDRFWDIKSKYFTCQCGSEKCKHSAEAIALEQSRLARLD
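AlphaScreen read-out: biotin-H3K9 peptide (500 nM) methylation by 20 nM enzyme with 20 uM SAM, 2 h at room temperature after 15 min compound preincubation; anti-monomethyl H3K9 antibody plus donor/acceptor beads, 10 min dark.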
L3MBTL1 inh = qHTS Assay for the Inhibitors of L3MBTL1. Lethal(3)malignant brain tumor-like protein 1 (Homo sapiens), Q9Y468. AlphaScreen L3MBTL1–H3K9me1 peptide binding. Potency, µM (highest dose often 57.1 µM), for the others: top-dose activity, negative = inhibition, actives largely listed as inhibitors. 230,000 tested, 0.66% active; also: % is scaled to controls: 0 for no effect and ±100 for the full control effect; nearly all actives have a fitted effect of over 60% in size
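AlphaScreen proximity signal between nickel-chelate acceptor and streptavidin donor beads (final 10 ug/mL) reports binding of 50 nM L3MBTL1 to 75 nM biotin-H3 K9me1 peptide; complex incubated with compounds 30 min at room temperature; cefsulodin titration as control.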
JMJD2A Tudor = qHTS Assay for Inhibitors of JMJD2A-Tudor Domain; Lysine-specific demethylase 4A (Homo sapiens), O75164; AlphaScreen JMJD2A-Tudor / H3K4me3 peptide binding; Potency, µM (series often up to 114 µM), without a hit: at the highest dose activity change, negative = inhibition, most hits filed as inhibitors; 390,000 tested, 4.4% active; AID 504339, 2011; also: % is scaled to controls: 0 for no effect and ±100 for the full control effect; nearly all actives have a fitted effect of over 50% in size
BAZ2B inh = qHTS Assay for Inhibitors of BAZ2B. 360,000 tested, 4.4% active. AlphaScreen BAZ2B-H3K14Ac peptide displacement. Bromodomain adjacent to zinc finger domain protein 2B (Homo sapiens), Q9UIF8. AID 504333, 2011. Potency, µM (top dose mostly 114 µM), without a hit: at the highest dose activity change, negative = inhibition, actives largely listed as inhibitors; also: % is scaled to controls: 0 for no effect and ±100 for the full control effect; nearly all actives have a fitted effect of over 60% in size
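BAZ2B (50 nM) with biotin-H3(5-23)K14Ac peptide (50 nM) in PBS pH 7.4, 0.01% Tween-20, preformed 30 min, then compound 30 min at room temperature; top concentration 110uM. AlphaScreen streptavidin donor/nickel chelate acceptor beads (10 ug/mL final), 20 min dark, signal read.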
Sfp inh = qHTS Assay for Inhibitors of Bacillus subtilis Sfp phosphopantetheinyl transferase (PPTase). Biochemical Sfp PPTase activity, qHTS. Potency, µM, inactives show largest response in the series, negative = inhibition, hits mostly inhibitors. 310,000 tested, 3.5% active. 4'-phosphopantetheinyl transferase ffp (Bacillus subtilis), Q9F4F7;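 also: the enzyme is Sfp with the accession as filed and its product quenches rhodamine fluorescence; 0% = enzyme reaction without inhibitor and -100% = no enzyme wells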
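Compounds were incubated with enzyme (final 15 nM) for 15 min at room temperature before substrate addition started the reaction. Fluorescence at 525 nm excitation, 598 nm emission was recorded immediately and after 30 minutes.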
* = called active by the depositor; ? = inconclusive; . = no result given; ! = a repeat was not active; [ ] = another dose, or the depositor's remark. Calls follow the shape of the dose curve; as a rule, active = well fitted curve in the direction sought with a large enough effect; inconclusive = small, poorly fitted or top-dose-only effect, or another doubt; inactive = no such curve, though single readings can be large; an effect the other way counts as inactive or inconclusive. Potency is read from the fitted curve at half-maximal effect.

SMILES	HP1b binding inh	G9a block	L3MBTL1 inh	JMJD2A Tudor	BAZ2B inh	Sfp inh
COc1ccc(CNC(=O)Cn2c(=O)nc(-c3ccccc3F)c3cc(Cl)ccc32)cc1OC	5%	-20%[59 µM]	.	-14%	-19%	.
N#Cc1ccc(NC(=O)CNc2cc(S(=O)(=O)N3CCOCC3)ccc2NCC2CCCO2)cc1 (centres undefined)	31%	40µM*	-24%	-18%	-15%	-7%
Cc1ccc(NC2=CC(=O)CC(c3ccco3)C2)c(N)c1 (centres undefined)	3%	-16%[59 µM]	-14%	-28%	8%	-3%
CCCCn1c(NCc2ccccn2)nc2ccccc21	30%	?	-13%	-8%	.	56µM*
O=C1c2ccccc2OC2(C=Cc3ccccc3O2)N1Cc1ccccc1 (centres undefined)	52%	28%[59 µM]	.	17%	9%	-6%
CCc1ccc(NC(=O)c2ccc(F)c(S(=O)(=O)N3CCc4ccccc4C3)c2)cc1	-9%	-2%[59 µM]	.	-18%	-1%	.
COc1ccc(NS(=O)(=O)c2ccc3[nH]c4c(c3c2)CCCC4)cc1OC	?	11µM*	.	45µM*	?	.
CC(C)(C)C(=O)Nc1ccc2nc(SCC(=O)N3CCc4ccccc43)sc2c1	24%	0%[59 µM]	.	-16%	3%	.
CC(C)Nc1nc(-c2ccccn2)nc(-c2ccccc2)c1C#N	2%	5%	5%	-14%	-5%	14%
O[C@H](CN1CCN(c2cccc(Cl)c2)CC1)C(c1ccccc1)c1ccccc1	.	.	.	.	.	3%
O=C(Cn1c(=O)n2nc(-c3cccc(F)c3)nc2c2ccccc21)N1CCN(c2ccccc2F)CC1	59%	-3%[59 µM]	.	-14%	26%	.
NS(=O)(=O)c1ccc(NC(=S)NCc2ccc(Cl)cc2)cc1	?	8.9µM*	1%	-23%	-26%	22µM*
N#Cc1ccccc1OCCCN1CCC(Cc2ccccc2)CC1	?	32µM*	.	4.5µM*	?	-7%
Cc1cccn2c(Nc3ccc4c(c3)OCCO4)c(-c3ccc(Br)o3)nc12	?	11µM*	.	22µM*	11µM*	.
COc1ccc(O)c(C2Nc3ccccc3C(=O)N2Cc2ccccc2)c1 (centres undefined)	.	.	.	79µM*	.	.
O=C1ON=C(c2ccccc2)/C1=C/c1ccco1	12%	32µM*	28µM*	-36%	40µM*	50µM*
CC/C(=N\NC(=S)Nc1cccc(C)c1)c1ccccc1	?	?	?	50µM*	?	-3%
CN(C)c1ccc(-c2cc(Nc3ccc(F)cc3)ncn2)cc1	.	2%[0.501 µM]	.	.	.	?
CCOc1ccc(CN2CCC(=O)NC2=O)cc1	32%	12%	2%	6%	-6%	26%
COC(=O)N1c2ccccc2C23[C@@H]4CN5CCC[C@]6(CCC12C(O)(C6)C4=O)[C@H]53	.	.	.	.	.	-5%
O=c1[nH]c(/C=C\c2ccc(O)c(O)c2)nc(O)c1[N+](=O)[O-]	-4%	40µM*	?	?	?	45µM*
O=c1[nH]ccc2c(O)cccc12	4%	25µM*!	.	-18%	.	.
COc1cc(N)c2ncccc2c1Cl	16%[57 µM]	.	.	-3%	.	.
Cc1ccccc1NC(=O)Cc1nc(COC(=O)C(C)C)cs1	26%	?	.	-6%	-11%	1%
COc1ccc(N2CCN(C(=O)c3ccc(N(C)S(=O)(=O)c4ccc(OC)cc4)cc3)CC2)cc1	?	.	-1%	18µM*	?	-3%
SMILES	HP1b binding inh	G9a block	L3MBTL1 inh	JMJD2A Tudor	BAZ2B inh	Sfp inh
COc1cc(C(=O)Nc2nnc(SC)s2)c([N+](=O)[O-])cc1OC	28%	32µM*	-8%	-14%	-20%	-8%
c1ccc(-c2noc(-c3cccnc3NCc3ccco3)n2)cc1	49%	18µM*	.	-9%	-21%	.
O=c1c2c(nc3cc(-c4ccccc4)[nH]n13)CCS2	24%	10%	14%	-18%	2%	1%
COc1ccccc1N1CCN(Cc2nc3ccsc3c(=O)[nH]2)CC1	9%	-28%[59 µM]	2%	3.5µM*	-7%	0%
CC(=O)Oc1cccc2c1C(=O)c1c(OC(C)=O)cc(C(=O)O)cc1C2=O	18%	3.5µM*	-22%	?	?	0%
COc1ccccc1-c1noc(CSc2nnc(Cc3ccccc3)n2-c2ccc(C)c(C)c2)n1	31%	-24%[59 µM]	.	-27%	-26%	.
C=CCn1c(=O)c2ccccc2n2c(SCC(=O)c3ccccc3)nnc12	-19%	22µM*	5%	-11%[11.4 µM]	1%	4%
Nc1ccc(C(=O)N/N=C/c2cn(Cc3ccc(F)cc3)c3ccccc23)cc1	13%	5%	.	?	?	-6%
Cc1ccc(NC(=O)c2cc(-c3cccs3)nc3ccccc23)nc1	63%	40µM*	14%	11%	-18%	-12%
Cc1ccc(NC(=O)CSCC(=O)Nc2cccc(S(=O)(=O)N3CCCCCC3)c2)cc1	23%	7%[12.7 µM]	-7%	-28%	-7%	.
COc1ccc(N=Nc2ccc(O)c3ncccc23)cc1	-19%	-7%[59 µM]	.	22µM*	6.3µM*	14%
Cc1cc(=O)[nH]c(SCC(=O)Nc2nc(-c3ccccc3)cs2)n1	15%	50µM*	-7%	-20%	?	-6%
COc1ccc2cc(C#N)c(=O)oc2c1	.	.	.	.	.	27%
Cc1oc2c(C)c3oc(=O)c(CC(=O)N4CCCCC4)c(C)c3cc2c1C	34%	-6%[59 µM]	.	-18%	-4%	.
Cc1ccc(S(=O)(=O)NN2C(=O)/C(=C\c3ccc(Cl)cc3)SC2=S)cc1	-20%	-10%	.	-28%	-27%	17%
COc1ccc2c(c1)-c1nc(NC(=O)c3cc(OC)c(OC)c(OC)c3)sc1CC2	27%	?	.	-32%	-20%	.
COc1ccc(F)cc1S(=O)(=O)NCCc1csc(-c2ccc(Cl)cc2)n1	23%[57 µM]	1%[59 µM]	.	-9%	2%	.
CCOC(=O)c1c(/N=C/c2ccccc2O)sc2c1CCC2	-7%	71µM*	-3%	-27%	-30%	-14%
CN(C)Cc1ccccc1-c1nccc(NC2CC2)n1	.	.	.	.	.	17%
COc1ccc(NC(=O)c2ncoc2-c2ccco2)cc1Cl	24%	52%[59 µM]	.	-13%	1%	.
